Where “and” joins values, the source holds several entries; their conditions need not be identical. Equal entries are not always repeated. Records with an inconclusive call do not appear. Some structures have more than one record in an assay (separate samples or runs), and their calls can disagree. Calls of active or inactive are those of the source. Unless noted, calls come from the whole dose curve; as a rule, active = well fitted curve in the direction sought with a large enough effect; inconclusive = small, poorly fitted or top-dose-only effect, or another doubt; inactive = no such curve, though single readings can be large; an effect the other way counts as inactive or inconclusive.

The nature of assay [1]: Validation qHTS assay for inhibitors of Activation Induced Cytidine Deaminase (AID): UDG Counterscreen signal (AID 1347427). Note: 0% is about no effect. Put shortly: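 Fluorescence at 560 nm excitation, 665 nm emission reports UDG signal after 250 mM NaOH (2x) addition and 30 min. Enzymes (AID 1 uM, UDG 2 U/mL, at 4/3x) preincubated 10 min with compound, then 4 h with 4x 250 nM DJC20/DJC23 substrate at room temperature.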
In general terms: Quantitative high-throughput screening tests each substance at several concentrations.

The nature of assay [2]: Primary qHTS for inhibitors of La Crosse Virus (LACV) - induced cell death in SH-SY5Y cells (AID 1508616). Note: potency is the fitted concentration of half-maximal effect. Put shortly:
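Cytopathicity rescue screen: compounds pinned onto SH-SY5Y cells, which are then infected with LACV (MOI 0.01) and held 6 days at 37C. Percent activity is scaled between infected DMSO control and uninfected DMSO control.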

The target in assay [3] is Calcium and integrin-binding protein 1 (Homo sapiens) (UniProt Q99828). Kind of assay: Primary qHTS for Identification of Calcium Integrin Binding Protein 1 (CIB1) Competitor (AID 1508620).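 Note: GST tagged CIB1 binding a fluorescein labelled alphaIIb integrin peptide tracer; top concentration of the series differs between compounds; % is set by controls: 0 for no effect and ±100 for the full control effect.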 Put shortly: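 Fluorescence polarization competition: CIB1-GST (1 uM final) preincubated with compound 15 min at room temperature, then FITC-labeled alphaIIb peptide (100 nM final) added for another 15 min. Polarization read at Ex 480/Em 540.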

Assay [4] is described as follows: Primary qHTS for small molecule stabilizers of the endoplasmic reticulum resident proteome: Secreted ER Calcium Modulated Protein (SERCaMP) assay (AID 1508630). Note: % is set by controls: 0 for no effect and ±100 for the full control effect. The gist of the method: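 The SH-SY5Y reporter protocol was run at 3 concentrations up to 38.3 uM (primary) or 11 concentrations (follow-up): 16 h compound, 100 nM thapsigargin for 4 h, then extracellular luciferase luminescence.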

The target in a further assay is Papain (Carica papaya) (UniProt P00784). The assay is described as follows: Primary qHTS assay for inhibitors of the protease papain (AID 1645873).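 Note: papain turnover of Z-FR-AMC read as the AMC fluorescence gain over 10 min; series mostly up to about 50 µM; % is set by controls: 0 for no effect and ±100 for the full control effect.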
Assay [5] in a line: Primary qHTS for inhibitors of nuclear receptor binding SET domain protein 2 (NSD2) in an isogenic RCH-ACV NSD2 p.E1099K mutant (9B) (AID 1645876). Note: nearly all actives have a fitted effect of over 70% in size. Note: potency is the fitted concentration of half-maximal effect.
A short description of assay [6]: Primary qHTS for inhibitors of nuclear receptor binding SET domain protein 2 (NSD2) in an RCH-ACV wild type WT cells (2C) (AID 1645877). Note: nearly all actives have a fitted effect of over 70% in size. Note: potency is the fitted concentration of half-maximal effect.
The target in assay [7] is Rap guanine nucleotide exchange factor 3 (Homo sapiens) (UniProt O95398). The assay is described as follows: Confirmatory qHTS for antagonist of cAMP-regulated guanine nucleotide exchange factor 3 (EPAC1) (AID 1645880). Note: nearly all actives have a fitted effect of over 55% in size. Note: potency is the fitted concentration of half-maximal effect. Put shortly:
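Released BODIPY-GDP fluoresces less than Rap1-bound BODIPY-GDP; the signal is followed at 480/540 nm at 5-min intervals over 30 min, after 5 min at room temperature. Reactions contain 100 nM EPAC1, 250 nM RAP1B-BODIPY-GDP and 50 uM GDP; results are normalized to ATA and DMSO.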

The target of assay [8] is Calcium and integrin-binding protein 1 (Homo sapiens) (UniProt Q99828). Kind of assay: Validation qHTS for Identification of Calcium Integrin Binding protein 1 (CIB1) Competitor (AID 1508618). Note: % is set by controls: 0 for no effect and ±100 for the full control effect. The gist of the method: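 Fluorescence polarization with 1 uM CIB1-GST and 100 nM FITC-alphaIIb peptide in HEPES pH 7.4, NaCl, 5 mM CaCl2, Tween20. Compounds at up to 114 uM final, preincubated with protein 15 min; read after 15 min more at RT.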

Assay [9] can be described thus: Counterscreen qHTS for small molecule stabilizers of the endoplasmic reticulum resident proteome: GLuc-NoTag assay (AID 1508627). Note: potency is the fitted concentration of half-maximal effect. Put shortly:
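Secreted GLuc lacking the SERCaMP modification is measured in SH-SY5Y cells exposed to compound for 19 h and then to thapsigargin (100 nM, 4 h) to deplete ER calcium; hits retested at 11 concentrations, up to 76.6 uM.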

The nature of assay [10]: Confirmatory qHTS for small molecule stabilizers of the endoplasmic reticulum resident proteome: Secreted ER Calcium Modulated Protein (SERCaMP) assay (AID 1508628). Note: nearly all actives have a fitted effect of over 40% in size. Note: potency is the fitted concentration of half-maximal effect. Put shortly:
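GLuc-SERCaMP-expressing SH-SY5Y cells, pretreated 16 h with compound, are challenged with thapsigargin to empty ER calcium stores; after 4 h, coelenterazine is added directly to the medium and luminescence is imaged.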

Assay [11] can be described thus: Cell Viability qHTS for small molecule stabilizers of the endoplasmic reticulum resident proteome (AID 1508629). Particulars: cell viability counter-screen, 100 nM thapsigargin for final 4 h.
Assay [12] addresses Protein phosphatase 1D (Homo sapiens) (UniProt O15297). The assay is described as follows: Rhodamine-PBP qHTS Assay for Modulators of WT P53-Induced Phosphatase 1 (WIP1) (AID 1347425). Note: % of control where 0% means no effect. The gist of the method:
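WIP1 (5 nM final) was preincubated with compound for 1 hour at room temperature. It then dephosphorylated 10 uM VEPPL-pS-QETFS peptide in Tris-HCl pH 7.5 with 30 mM MgCl2. Released Pi was detected by 10 uM Rh-PBP fluorescence (ex 525/em 598 nm) read at 1-min intervals for 11 min, as delta f1 - f0.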

The target of assay [13] is Cytochrome P450 2D6 (Homo sapiens) (UniProt P10635). Kind of assay: Cytochrome P450 family 2 subfamily D member 6 (CYP2D6) small molecule antagonists: luciferase biochemical (cell-free) qHTS assay (AID 1645840; active = well fitted curve in the direction sought with a large enough effect in the repeat runs; an effect the other way counts as inactive or inconclusive; note: nearly all actives have a fitted effect of over 55% in size; note: potency is the fitted concentration of half-maximal effect). Put shortly:
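P450-Glo CYP2D6 system: proluciferin substrate converted by enzyme to luciferin, read by luminescence proportional to activity. Enzyme-substrate mix with compound 10 min at room temperature, then NADPH regeneration 1 h before detection reagent.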

Assay [14] deals with Cytochrome P450 2C9 (Homo sapiens) (UniProt P11712). The assay is described as follows: Cytochrome P450 family 2 subfamily C member 9 (CYP2C9) small molecule antagonists: luciferase biochemical (cell-free) qHTS assay (AID 1645842; active = well fitted curve in the direction sought with a large enough effect in the repeat runs; an effect the other way counts as inactive or inconclusive; note: nearly all actives have a fitted effect of over 55% in size; note: potency is the fitted concentration of half-maximal effect). Put shortly: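 P450-Glo CYP2C9 system: proluciferin substrate with enzyme in mix containing 0.4% BSA, 10 min at room temperature, then NADPH regeneration solution added and incubated 1 h at 37C. Detection reagent stopped reaction; luminescence read after 20 min as RLU.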

Assay [15] is described as follows: A High-Content qHTS Against Drug Library for the Identification of Small Molecules that Inhibit DYT1 Early Onset Primary Dystonia-Associated Cell Pathology (AID 1645839; calls by dose curve; note: series mostly up to about 46 µM). Put shortly: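 Induced EGFP-delE TorsinA cells are imaged after 48 h of compound treatment. Punctate fusion-protein distribution gives the %pathology value, while nuclei counts flag toxicity. Wild-type EGFP-hTOR1A cells define the normal pattern.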

The target in assay [16] is N-terminal Xaa-Pro-Lys N-methyltransferase 1 (Homo sapiens) (UniProt Q9BV86). The assay is described as follows: Confirmatory qHTS for Inhibitors of N-terminal methyltransferase 1 (NTMT1): MTaseGlo Assay (AID 1645874). Note: potency is the fitted concentration of half-maximal effect; nearly all actives have a fitted effect of over 65% in size. Put shortly: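 Inhibition was derived from luminescence after SAH-to-ATP conversion, scaled between no-enzyme and DMSO wells, then fitted by 4-parameter Hill. Conditions: 125 nM NTMT1, 100 uM SAM, 1 uM SPKRIA, 30 min RT.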
Sequence of N-terminal Xaa-Pro-Lys N-methyltransferase 1 (Homo sapiens) (Q9BV86 whole entry, looked up): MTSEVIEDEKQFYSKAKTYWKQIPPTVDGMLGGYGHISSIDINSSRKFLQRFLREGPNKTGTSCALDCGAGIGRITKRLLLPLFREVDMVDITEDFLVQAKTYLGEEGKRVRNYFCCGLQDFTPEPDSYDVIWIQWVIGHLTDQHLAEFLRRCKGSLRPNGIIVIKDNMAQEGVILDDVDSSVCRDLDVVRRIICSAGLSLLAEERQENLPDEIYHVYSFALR

Sequence of Cytochrome P450 2D6 (Homo sapiens) (P10635 whole entry, looked up): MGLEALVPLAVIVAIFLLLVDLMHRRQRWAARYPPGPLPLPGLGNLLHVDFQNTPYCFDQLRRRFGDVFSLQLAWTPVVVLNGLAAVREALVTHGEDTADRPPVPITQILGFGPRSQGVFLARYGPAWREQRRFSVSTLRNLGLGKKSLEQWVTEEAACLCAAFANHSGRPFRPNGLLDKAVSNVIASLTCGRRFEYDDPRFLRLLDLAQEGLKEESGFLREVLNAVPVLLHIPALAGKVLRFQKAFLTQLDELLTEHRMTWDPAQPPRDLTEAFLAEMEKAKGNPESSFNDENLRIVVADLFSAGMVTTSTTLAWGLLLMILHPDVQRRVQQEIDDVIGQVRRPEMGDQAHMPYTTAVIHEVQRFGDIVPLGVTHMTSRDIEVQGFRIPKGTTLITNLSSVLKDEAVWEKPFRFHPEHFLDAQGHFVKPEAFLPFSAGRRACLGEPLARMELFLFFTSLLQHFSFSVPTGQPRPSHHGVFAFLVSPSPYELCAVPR
Sequence of Protein phosphatase 1D (Homo sapiens) (O15297 whole entry, looked up): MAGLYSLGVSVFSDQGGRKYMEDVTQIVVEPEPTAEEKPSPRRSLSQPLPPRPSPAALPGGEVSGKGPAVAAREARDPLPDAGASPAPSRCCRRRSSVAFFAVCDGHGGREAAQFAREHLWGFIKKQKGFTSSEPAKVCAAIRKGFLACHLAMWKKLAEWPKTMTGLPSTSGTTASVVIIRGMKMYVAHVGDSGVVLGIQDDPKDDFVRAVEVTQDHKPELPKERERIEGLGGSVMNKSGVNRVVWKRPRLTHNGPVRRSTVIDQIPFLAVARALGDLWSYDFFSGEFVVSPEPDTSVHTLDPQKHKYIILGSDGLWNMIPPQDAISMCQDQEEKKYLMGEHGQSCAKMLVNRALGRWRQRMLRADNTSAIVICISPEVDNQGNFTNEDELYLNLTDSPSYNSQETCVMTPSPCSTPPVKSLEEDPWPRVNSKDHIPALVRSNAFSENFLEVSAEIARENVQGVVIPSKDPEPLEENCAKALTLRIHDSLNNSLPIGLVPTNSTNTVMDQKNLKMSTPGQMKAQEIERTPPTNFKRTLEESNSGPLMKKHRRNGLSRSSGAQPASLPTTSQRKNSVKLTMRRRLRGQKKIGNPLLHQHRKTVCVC
Sequence of Papain (Carica papaya) (P00784 whole entry, looked up, the tested form may be a part): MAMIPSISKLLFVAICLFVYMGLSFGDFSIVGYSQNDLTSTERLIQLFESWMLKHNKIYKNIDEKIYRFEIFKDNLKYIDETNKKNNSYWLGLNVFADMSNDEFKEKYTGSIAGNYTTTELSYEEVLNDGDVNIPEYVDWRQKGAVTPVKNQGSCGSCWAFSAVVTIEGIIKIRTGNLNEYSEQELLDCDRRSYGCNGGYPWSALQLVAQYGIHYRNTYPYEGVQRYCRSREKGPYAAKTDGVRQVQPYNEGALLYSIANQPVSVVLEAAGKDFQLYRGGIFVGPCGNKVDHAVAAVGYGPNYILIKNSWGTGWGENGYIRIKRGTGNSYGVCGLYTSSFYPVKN
Sequence of Calcium and integrin-binding protein 1 (Homo sapiens) (Q99828 whole entry, looked up): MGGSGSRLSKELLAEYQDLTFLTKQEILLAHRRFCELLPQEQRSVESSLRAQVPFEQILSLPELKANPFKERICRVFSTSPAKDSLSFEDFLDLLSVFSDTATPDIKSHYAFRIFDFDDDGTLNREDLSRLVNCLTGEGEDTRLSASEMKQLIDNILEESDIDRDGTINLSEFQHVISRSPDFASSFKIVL
Sequence of Rap guanine nucleotide exchange factor 3 (Homo sapiens) (O95398 whole entry, looked up): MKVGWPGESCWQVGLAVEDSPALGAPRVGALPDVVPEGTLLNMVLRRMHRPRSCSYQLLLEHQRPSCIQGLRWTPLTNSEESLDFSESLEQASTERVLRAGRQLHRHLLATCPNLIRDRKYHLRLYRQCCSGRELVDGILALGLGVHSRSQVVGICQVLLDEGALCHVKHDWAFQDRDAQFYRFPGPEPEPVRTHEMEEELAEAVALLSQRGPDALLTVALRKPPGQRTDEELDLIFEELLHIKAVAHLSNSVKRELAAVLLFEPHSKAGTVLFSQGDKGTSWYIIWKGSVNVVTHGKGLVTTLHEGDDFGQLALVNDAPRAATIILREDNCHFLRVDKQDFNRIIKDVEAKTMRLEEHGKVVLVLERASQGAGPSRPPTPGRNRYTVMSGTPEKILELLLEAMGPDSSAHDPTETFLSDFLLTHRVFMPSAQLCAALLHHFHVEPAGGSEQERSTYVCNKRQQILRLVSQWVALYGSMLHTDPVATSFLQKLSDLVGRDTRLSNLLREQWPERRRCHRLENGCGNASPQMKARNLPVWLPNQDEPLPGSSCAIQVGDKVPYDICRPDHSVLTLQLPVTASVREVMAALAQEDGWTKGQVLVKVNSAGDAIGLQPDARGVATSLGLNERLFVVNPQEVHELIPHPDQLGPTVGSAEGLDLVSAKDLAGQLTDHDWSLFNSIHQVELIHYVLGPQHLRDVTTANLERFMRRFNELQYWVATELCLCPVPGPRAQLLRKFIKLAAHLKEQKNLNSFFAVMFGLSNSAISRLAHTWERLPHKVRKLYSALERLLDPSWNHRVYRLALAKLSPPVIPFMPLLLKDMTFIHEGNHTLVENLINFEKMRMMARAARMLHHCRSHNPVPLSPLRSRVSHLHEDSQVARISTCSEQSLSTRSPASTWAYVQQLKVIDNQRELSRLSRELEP
Sequence of Cytochrome P450 2C9 (Homo sapiens) (P11712 whole entry, looked up): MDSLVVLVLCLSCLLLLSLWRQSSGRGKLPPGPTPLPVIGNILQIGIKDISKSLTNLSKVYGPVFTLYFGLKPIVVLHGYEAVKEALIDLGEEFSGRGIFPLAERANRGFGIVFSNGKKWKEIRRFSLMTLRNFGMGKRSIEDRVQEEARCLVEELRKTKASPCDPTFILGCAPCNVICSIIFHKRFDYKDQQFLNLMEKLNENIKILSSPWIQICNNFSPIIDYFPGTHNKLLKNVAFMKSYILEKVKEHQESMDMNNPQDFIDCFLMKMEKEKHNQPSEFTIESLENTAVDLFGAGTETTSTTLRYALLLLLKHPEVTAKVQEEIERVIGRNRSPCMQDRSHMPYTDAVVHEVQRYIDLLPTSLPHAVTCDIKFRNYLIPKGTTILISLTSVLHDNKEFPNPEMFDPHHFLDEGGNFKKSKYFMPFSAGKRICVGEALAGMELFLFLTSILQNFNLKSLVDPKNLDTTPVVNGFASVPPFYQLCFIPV

As for `O=C1c2ccccc2-c2n[nH]c3cccc1c23`, the Potency result (in assay [1]; in assay [2]; in [3]; in assay [4]; with Papain (Carica papaya)) was “inactive” throughout. Also, the Potency in assay [5] was 11.8 µM (active) and 14.6 µM (active); in assay [6], 13.2 µM (active) and 14.6 µM (active).
On to `CC(C)c1ccc2c(c1)c(SC(C)(C)C)c(CC(C)(C)C(=O)O)n2Cc1ccc(Cl)cc1`, for which the Potency result (in [1]; in [3]; in assay [4]; in the assay with Papain (Carica papaya); in assay [5]; in assay [6]) was “inactive” throughout. For the same compound, the Potency result in assay [7] was “inactive and 30.1 µM (active) and 35.2 µM (active)”.
For the compound `O=C1c2c(O)cc(O)cc2OC(c2ccc(O)c(O)c2)C1O` (stereo not drawn), the Potency entry (in assay [1]; in [2]; in assay [3]; with Papain (Carica papaya)) was “inactive” throughout.
As for `C[C@H](Cc1ccc(O)c(O)c1)[C@@H](C)Cc1ccc(O)c(O)c1`, the Potency was 1 µM (active) in [2]; 35.5 µM (active) in assay [9]; 7.94 µM (active) in assay [10]; 13.2 µM (active) and 7.31 µM (active) in assay [5]; 11.8 µM (active) and 7.31 µM (active) in assay [6]. Further, in assay [8], the outcome was inactive. For the same compound, the max response in assay [11] was -16.2% (inactive). Moreover, the Potency entry (in assay [4]; with Papain (Carica papaya)) was “inactive” throughout.
As for `Clc1ccc(C(Cn2ccnc2)OCc2ccsc2Cl)c(Cl)c1` (stereo not drawn), the call in assay [12] was inactive. The Potency result in assay [2] and in [3] was “inactive” each time. Further, the Potency was 0.692 µM (active) in assay [13], 0.0692 µM (active) in assay [14], 18.6 µM (active) in assay [5] and 18.6 µM (active) in [6].
`Cc1cccc(C#Cc2ccccc2)n1`: the Potency result in assay [1], in assay [2], in assay [3] and in assay [4] was “inactive” in each case. In assay [8], the outcome was inactive.
In the case of `COc1cc2c(cc1OC)C1CC(=O)C(CC(C)C)CN1CC2` (stereo not drawn), the Potency result in [1], in assay [2], in assay [3], in [4], in assay [5] and in [6] was “inactive” throughout. Moreover, the outcome in assay [8] was inactive.
With `O=c1c(O)c(-c2cc(O)c(O)c(O)c2)oc2cc(O)cc(O)c12`, the Potency entry in assay [1], in assay [2], in [3] and in assay [4] was “inactive” throughout. The result in assay [8] was inactive. In addition, in assay [5], the Potency was 18.6 µM (active).
Turning to `CCC(C)(Oc1ccc(C2(c3ccc(OC(C)(CC)C(=O)O)cc3)CCCCC2)cc1)C(=O)O` (stereo not drawn), the compound was classed as inactive in assay [12]. Further, the Potency entry in assay [2], in [3], in [15], in assay [13], in assay [14] and in [5] was “inactive” in each case. In addition, the Potency entry in assay [6] is “inactive”.
On to `C[C@@H](N)C1CCC(C(=O)Nc2ccncc2)CC1` (stereo partly drawn), for which the Potency result (in [1]; in [2]; in assay [3]; in [4]; with Papain (Carica papaya); in [5]) was “inactive” in each case. Further, in [6], the Potency result is “inactive”. Also, the result in assay [8] was inactive.
As to `Nc1nc(OCc2ccccc2)c2[nH]cnc2n1`, the Potency entry (in assay [1]; in [2]; in [3]; in assay [4]; in the assay with Papain (Carica papaya)) was “inactive” throughout. Further, in [8], the result was inactive.
On to `O=Nc1c(-c2c(O)[nH]c3cc(Br)ccc23)[nH]c2ccccc12`, for which the Potency result (in assay [1]; in assay [3]; in the assay with Papain (Carica papaya)) was “inactive” in each case. Besides, the outcome in assay [8] was inactive. Also, the figures for the Potency in assay [13], in assay [5] and in assay [6] were 21.3 µM (active), 1.32 µM (active) and 1.32 µM (active), respectively.
On to `CC1=C(C)C(=O)C(C(CCCCCC(=O)O)c2ccccc2)=C(C)C1=O` (stereo not drawn), for which the call in assay [12] was inactive. Besides, the Potency result in [2], in assay [3], in assay [4], in assay [5] and in assay [6] was “inactive” each time. The Potency was 11 µM (active) in assay [13] and 17.4 µM (active) in assay [14].
For `CC(=O)N1CCN(c2ccc(OC[C@H]3CO[C@](Cn4ccnc4)(c4ccc(Cl)cc4Cl)O3)cc2)CC1`, the Potency entry (in assay [1]; in assay [2]; in assay [3]; in [4]; with Papain (Carica papaya); in [7]) was “inactive” each time. Further, in assay [8], the result was inactive.
On to `Oc1ccc(-c2nc(-c3ccc(F)cc3)c(-c3ccncc3)[nH]2)cc1`, for which the Potency result (in [1]; in [2]; in assay [3]; in assay [4]; in the assay with Papain (Carica papaya)) was “inactive” throughout. Further, the outcome in assay [8] was inactive. Moreover, the results for the Potency in assay [16], in assay [5] and in assay [6] were 39.8 µM (active), 5.25 µM (active) and 14.8 µM (active), respectively.
`O=c1cc(N2CCOCC2)oc2c(-c3ccccc3)cccc12`: the Potency entry in assay [1], in assay [3], in assay [9], in [10] and in [4] was “inactive” in each case. The max response in [11] was -28.5% (inactive). Moreover, the Potency was 4.17 µM (active) in assay [5] and 2.63 µM (active) in assay [6].
Regarding `NCCCCNCCCN`, the Potency result (in [1]; in assay [2]; in [3]; in assay [4]; with Papain (Carica papaya)) was “inactive” each time. The outcome in [8] was inactive. Further, in assay [6], the Potency is 6.61 µM (active).
As to `OC(CN1CCN(c2cccc(Cl)c2)CC1)C(c1ccccc1)c1ccccc1` (stereo not drawn), the Potency result in [1], in assay [2], in [3] and in assay [4] was “inactive” throughout.
Take `Nc1ncn([C@H]2C[C@H](O)[C@@H](CO)O2)c(=O)n1`: the compound was called inactive in assay [12]. The Potency entry in assay [3], in assay [4], in [15], in assay [13] and in [14] was “inactive” throughout. Also, the Potency in [5] is 266 nM (active) and 742 nM (active); in assay [6], 133 nM (active) and 1.18 µM (active).
As to `O=C(O)c1cc(=O)c2c(OCC(O)COc3cccc4oc(C(=O)O)cc(=O)c34)cccc2o1`, the Potency result in assay [2], in assay [3], in assay [9], in [10], in assay [4] and in assay [15] was “inactive” throughout. In addition, the Potency result in assay [13], in [14], in assay [5] and in [6] was “inactive” each time. Besides, the max response in assay [11] is 17.9% (inactive).

The values are drawn from PubChem BioAssay (NCATS).
